Among the test systems are S6K1; SBK1; SGK2; SGK3; SGK; SIK2; SIK; SLK; SNRK; SRC; SRMS; SRPK1; SRPK2; SRPK3; STK16; STK33; STK35.
Holding throughout (conditions): concentration: 1 μM, replicates: in singlicate; n = 1
Assay [1] concerns T1, RSK4(Kin.Dom.1-N-terminal).
T1 construct: gene RPS6KA6

The subject of assay [2] is T2, RSK4(Kin.Dom.2-C-terminal).
T2 construct: gene RPS6KA6

In another assay the test system is T3, SNARK.
T3 construct: gene NUAK2
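Also: KINOMEscan kinase panel screen.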

Consider `NCCCC(NC(=O)c1cc(Br)c(-c2ccnc3[nH]ccc23)s1)c1ccccc1.O=C(O)C(F)(F)F.O=C(O)C(F)(F)F` (centres unmarked) [GSK1287544], for which the “%Inh” value was 8% in assay [1]; 0% in assay [2]; 58% with S6K1; 44% in the assay with SBK1; 65% in the assay with SGK2; 52% in the assay on SGK3. For the same molecule, the “%Inh” value in the assay on SGK is 54%; in the assay with SIK2 it was 0%; with SIK, 19%; in the assay on SLK, 14%; in the assay on SNARK, 88%; in the assay with SNRK it was 6%. Besides, the “%Inh” value in the assay with SRC stood at 0%; in the assay on SRMS it was 0%; in the assay on SRPK1, 70%; in the assay on SRPK2, 12%; with SRPK3, 57%; with STK16, 60%. Also, the “%Inh” value turned out to be 91.5% with STK33 and 0% in the assay with STK35.

Consider `CC(C)(C)c1ccc2nccc(Nc3cccc(O)c3)c2c1` [GW856795], for which the “%Inh” value in assay [1] was 0%; in assay [2] it was 27%; in the assay with S6K1 it was 9%; in the assay with SBK1, 0%; in the assay with SGK2, 1%; in the assay on SGK3, 0%. Also, the “%Inh” value in the assay with SGK stood at 15%; with SIK2, 0%; in the assay with SIK, 0%; in the assay with SLK, 55%; in the assay on SNARK, 0%; in the assay with SNRK, 0%. Also, the “%Inh” value was 96.7% with SRC; 0% with SRMS; 0% with SRPK1; 9% in the assay on SRPK2; 20% in the assay with SRPK3; 0% in the assay with STK16. Besides, the “%Inh” value with STK33 and in the assay with STK35 was 0% throughout.

As for `COc1ccc(Nc2nccc(NCCNC(=O)c3cc4ccccc4s3)n2)cc1` [GSK1379896], the “%Inh” value is reported as 0% in assay [1]; 0% in assay [2]; 7% in the assay with S6K1; 20% in the assay with SBK1; 6% in the assay on SGK2; 0% in the assay with SGK3. Also, the “%Inh” value in the assay on SGK stood at 0%; in the assay on SIK2 it was 0%; with SIK it was 0%; with SLK, 18%; with SNARK, 0%; in the assay on SNRK it was 2%. Also, the “%Inh” value is recorded as 9% in the assay with SRC; 0% with SRMS; 32% with SRPK1; 0% in the assay with SRPK2; 3% with SRPK3; 13% in the assay with STK16. The “%Inh” value in the assay on STK33 and in the assay on STK35 was 0% in each case.

Turning to `COc1ccc(-c2coc3ccc(-c4nnc(SCc5ccc(OC)c(C(F)(F)F)c5)o4)cc23)cc1`, the “%Inh” value in assay [1] stood at 25%; in [2] it was 16%; in the assay with S6K1, 0%; in the assay with SBK1, 0%; in the assay on SGK2 it was 6%; in the assay on SGK3, 28%. Moreover, the “%Inh” value was 0% in the assay on SGK; 21% with SIK2; 10% in the assay with SIK; 9% with SLK; 35% in the assay with SNARK; 21% in the assay with SNRK. For the same molecule, the “%Inh” value came out at 4% in the assay with SRC; 0% in the assay on SRMS; 8% in the assay on SRPK1; 0% in the assay on SRPK2; 0% in the assay with SRPK3; 17% in the assay on STK16. For the same molecule, the entries for the “%Inh” value with STK33 and with STK35 were 7% and 0%, respectively.

`O=C(NC1CCN(c2ccnc(Nc3ccc(F)cc3)n2)C1)c1cc2ccccc2s1` (centres unmarked) [GSK1379716]: the “%Inh” value is on record as 0% in [1]; 24% in assay [2]; 0% in the assay with S6K1; 24% in the assay with SBK1; 0% with SGK2; 0% with SGK3. In addition, the “%Inh” value amounted to 14% in the assay with SGK; 6% in the assay with SIK2; 11% with SIK; 32% in the assay on SLK; 0% in the assay with SNARK; 0% with SNRK. Besides, the “%Inh” value stood at 1% with SRC; 0% in the assay with SRMS; 31% in the assay with SRPK1; 37% in the assay on SRPK2; 4% in the assay with SRPK3; 15% with STK16. Besides, the “%Inh” value with STK33 is 0%; in the assay with STK35, 6%.

Consider `O=C(Nc1n[nH]c2nc(-c3ccc(O)cc3)ccc12)C1CC1` [SB-710363], for which the “%Inh” value in assay [1] is listed as 70%; in assay [2], 0%; in the assay on S6K1 it was 40%; in the assay on SBK1, 0%; in the assay with SGK2 it was 36%; in the assay with SGK3, 15%. The “%Inh” value with SGK was found to be 43%; in the assay with SIK2, 0%; in the assay on SIK, 0%; in the assay on SLK it was 61%; with SNARK, 0%; with SNRK, 0%. Besides, the “%Inh” value turned out to be 0% in the assay on SRC; 2% in the assay on SRMS; 20% in the assay with SRPK1; 0% in the assay with SRPK2; 25% with SRPK3; 73% in the assay on STK16. Moreover, the “%Inh” value with STK33 and with STK35 was 0% throughout.

As to `CN(C)S(=O)(=O)c1cc(-c2ccc3nccc(-c4cccc(S(N)(=O)=O)c4)c3c2)cnc1N` [GSK1669921], the “%Inh” value in assay [1] is on record as 2%; in assay [2], 44%; with S6K1, 19%; in the assay on SBK1, 15%; in the assay on SGK2, 6%; in the assay with SGK3, 16%. Also, the “%Inh” value in the assay on SGK turned out to be 5%; with SIK2, 10%; in the assay on SIK it was 0%; in the assay with SLK, 2%; in the assay with SNARK, 22%; in the assay with SNRK it was 12%. Besides, the “%Inh” value in the assay on SRC is given as 0%; in the assay with SRMS, 0%; in the assay with SRPK1, 13%; with SRPK2, 0%; in the assay with SRPK3, 19%; in the assay on STK16 it was 45%. For the same molecule, the results for the “%Inh” value in the assay on STK33 and with STK35 were 3% and 8%, respectively.

As to `Cl.Cl.NCC(C(=O)Nc1cc(Br)c(-c2ccnc3[nH]ccc23)s1)c1ccccc1` (centres unmarked) [GSK1269851], the “%Inh” value came to 0% in assay [1]; 2% in assay [2]; 35% in the assay on S6K1; 3% in the assay on SBK1; 0% in the assay with SGK2; 24% in the assay on SGK3. Moreover, the “%Inh” value in the assay on SGK is on record as 28%; in the assay with SIK2, 0%; in the assay on SIK, 0%; with SLK, 14%; in the assay with SNARK it was 0%; with SNRK it was 0%. Further, the “%Inh” value with SRC is recorded as 0%; with SRMS, 0%; in the assay on SRPK1 it was 73%; in the assay with SRPK2 it was 59%; in the assay with SRPK3, 90.7%; with STK16 it was 13%. In addition, the results for the “%Inh” value with STK33 and with STK35 were 52% and 0%, respectively.

Consider `CNC(=O)c1ccccc1Nc1nc(Nc2ccc(N3CCOCC3)cc2)ncc1Cl.Cl` [GSK1576028], for which the “%Inh” value in assay [1] is 99.3%; in assay [2], 38%; with S6K1, 97%; in the assay with SBK1, 90.5%; in the assay with SGK2, 50%; with SGK3 it was 87%. Moreover, the “%Inh” value amounted to 97.1% in the assay on SGK; 92.4% in the assay on SIK2; 99% in the assay with SIK; 99.5% in the assay with SLK; 99.2% in the assay with SNARK; 0% in the assay with SNRK. Further, the “%Inh” value is reported as 100% in the assay with SRC; 67% in the assay on SRMS; 98.1% in the assay on SRPK1; 35% with SRPK2; 78% with SRPK3; 99.2% in the assay with STK16. In addition, the “%Inh” value came to 98.6% in the assay with STK33 and 50% in the assay on STK35.

For `CN1CCN(CCCNc2nccc(-c3c(-c4ccc(F)cc4)nn4cc(C(F)(F)F)ccc34)n2)CC1` [GW621581], the “%Inh” value stood at 0% in assay [1]; 80% in assay [2]; 1% in the assay with S6K1; 8% in the assay with SBK1; 0% in the assay on SGK2; 0% with SGK3. Besides, the “%Inh” value in the assay on SGK is reported as 12%; in the assay on SIK2, 70%; in the assay on SIK, 0%; in the assay with SLK it was 42%; in the assay on SNARK it was 0%; in the assay with SNRK it was 0%. The “%Inh” value in the assay on SRC turned out to be 14%; in the assay on SRMS, 0%; with SRPK1, 26%; in the assay with SRPK2, 0%; in the assay with SRPK3 it was 16%; in the assay on STK16, 0%. Besides, the “%Inh” value in the assay on STK33 turned out to be 0%; with STK35, 60%.

Source of the values: PMC5540273 (PLoS ONE, 2017).
